# Source: PubChem BioAssay
# Values joined by “and” are separate entries in the source; they are usually repeats but may differ in a detail not shown here. Equal values may be shown once. Results filed as inconclusive are left out. For some of these results: Entries with a potency or affinity are not part of this list. Some compounds were tested as several samples or in several runs, with calls that do not always agree. Active and inactive are the calls of the source.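 Rule for the calls, unless noted: active = compounds killing one labelled cell type while sparing the other, by normalised counts and ratio limits, not self-fluorescent; inactive = the rest.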
# Experiments:
# [1] = differential killing of epithelial or mesenchymal cells, primary screen, imaging, PC-3E GFP, TEM4-18 mCherry, co-culture (AID 1345086); settings: imaging cell counts, at 1 µM; for red/green cell ratio (normalised): actives lie on both sides, counts scaled to control wells, 1 = unselective;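 for all read-outs here: cells exposed to compound for 72 h before imaging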;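 for red/green cell ratio (normalised): normalised mesenchymal count divided by normalised epithelial count so high means epithelial killing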
# [2] = polyglutamine-triggered caspase-3 activation inhibitors, cell-based (AID 1583); settings: polyglutamine-induced caspase-3 activation, cell assay; stronger effect = higher value;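 tested at 10 µM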
# [3] = suppressors of polyQ aggregation in yeast, 75Q-TubU reporter (AID 1593); settings: Yeast 75Q polyglutamine aggregation reporter
# [4] = rescue of polyQ-huntingtin neuronal dysfunction in worms, whole organism, C. elegans mechanosensory neurons, N-terminal huntingtin (AID 1599); settings: touch response, stronger effect = higher value
# [5] = inhibitors of mitochondrial cytochrome c release, biochemical, purified mitochondria (AID 1603); settings: stronger effect = lower value;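 note: mouse liver mitochondria challenged with calcium chloride; signal normalized to the plate average as 100%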
# [6] = inhibitors of polyQ protein aggregation (AID 1604); settings: polyglutamine-induced protein aggregation inhibition assay; stronger effect = higher value; tested at 2.5 µM
# [7] = enhancers of glutamate uptake in motor neurons, MN-1 cell line (AID 1612); settings: MN-1 motor neuron cells, stronger effect = higher value;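 note: tested at 1 µM final; 0% = mean of DMSO vehicle wells on each plate; positive means more glutamate uptake than control and negative means less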
# [8] = suppressors of polyglutamine aggregation in yeast, 75Q-TubH (AID 1616); settings: S. cerevisiae 75Q-TubH polyglutamine aggregation suppression; stronger effect = higher value
# [9] = circadian clock period modulators, cell-based, LOPAC library, luminescence reporter (AID 2774; call rule not given here;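 note: values are relative to mean of DMSO wells on each plate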); settings: circadian reporter cells, at 7 µM, actives lie on both sides
# [10] = liver-stage malaria parasite growth inhibition, primary screen, cell-based, HepG2, luciferase luminescence, HepG2 viability (AID 624349; in the data active = parasite load remaining mostly below about 12%, no sharp cut-off; inactive = mostly above about 10%;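 note: 100% = mean of DMSO negative control wells on the same plate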); settings: P. berghei liver stage in HepG2, luciferase luminescence, concentration not given here; parasite load remaining: stronger effect = lower value; viability: measured here: HepG2 viability without parasites
# [11] = test system: Hepatitis C virus NS3 helicase; test: HCV NS3 helicase inhibitors, primary screen, biochemical, fluorescence polarization, LOPAC1280 library (AID 687035; in the data active = inhibition above about 37%); settings: Purified HCV NS3 helicase, Cy5-dT15 ssDNA binding fluorescence polarization; stronger effect = higher value; concentration not given here
# [12] = Cy5 fluorescence quenching or enhancement artefacts, artefact control for HCV NS3 helicase inhibitor project, biochemical, LOPAC1280 (AID 687037; call rule not given here); settings: Cy5-DNA-NS3h complex fluorescence interference counterscreen
# [13] = test system: Aerobactin synthetase IucA (Klebsiella pneumoniae); test: IucA aerobactin synthetase inhibitors, biochemical, Tocris library, absorbance (AID 1345561; call rule not given here;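 note: 100% = enzyme without compound and 0% = no enzyme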); settings: purified IucA enzyme assay, absorbance (OD) read-out; stronger effect = lower value;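 tested at 8 µM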
# [14] = growth inhibition of DIPG glioma cells, dose response, cell-based, SU-DIPG-XVII, MIPE5.0, CellTiter-Glo, qHTS (AID 1347060; cut-off not given, nearly all actives have AC50 up to about 26 µM;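 note: cells exposed to compound for 48 hours before viability readout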); settings: SU-DIPG-XVII viability, CellTiter-Glo ATP luminescence
# [15] = growth inhibition of DIPG glioma cells, dose response, cell-based, SU-DIPG-XIII, MIPE4.0, CellTiter-Glo, qHTS (AID 1347061; cut-off not given, nearly all actives have AC50 up to about 37 µM;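 note: cells exposed to compound for 48 hours before readout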); settings: SU-DIPG-XIII viability, CellTiter-Glo ATP luminescence
# [16] = growth inhibition of DIPG glioma cells, dose response, cell-based, JHH-DIPG-1, MIPE4.0, CellTiter-Glo, qHTS (AID 1347062; cut-off not given, nearly all actives have AC50 up to about 27 µM); settings: JHH-DIPG-1 viability, CellTiter-Glo ATP luminescence
# [17] = growth inhibition of DIPG glioma cells, dose response, cell-based, SU-DIPG-IV, MIPE4.0, CellTiter-Glo, qHTS (AID 1347063; cut-off not given, nearly all actives have AC50 up to about 30 µM;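 note: compound exposure lasted 48 hours before the viability readout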); settings: SU-DIPG-IV viability, CellTiter-Glo ATP luminescence
# [18] = growth inhibition of DIPG glioma cells, dose response, cell-based, SU-DIPG-XIII, MIPE5.0, CellTiter-Glo, qHTS (AID 1347064; cut-off not given, nearly all actives have AC50 up to about 23 µM); settings: SU-DIPG-XIII viability, CellTiter-Glo ATP luminescence
# [19] = viability loss in pontine glioma line – cell-based, SU-DIPG-XXV, MIPE5.0, CellTiter-Glo, qHTS, dose response (AID 1347065; cut-off not given, nearly all actives have AC50 up to about 26 µM;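 note: cells exposed to compound for 48 hours before ATP readout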); settings: CellTiter-Glo ATP luminescence
# [20] = SU-DIPG-VI glioma cell viability, MIPE4.0 library, CellTiter-Glo luminescence, qHTS (AID 1347066; cut-off not given, nearly all actives have AC50 up to about 30 µM;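 note: cells exposed to compound for 48 hours before readout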); settings: CellTiter-Glo ATP luminescence
# [21] = sensitizers of A549 cells to miR-34 induction, primary screen, imaging, A549 dox-inducible miR-34, nuclei and caspase counts (AID 1347080;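 active = compounds whose cell count with miR-34 switched on is under 0.7 times the count with it off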); settings: A549 miR-34 inducible, Hoechst nuclei count, 48 h
# [22] = modifiers of HSF1 nuclear foci, imaging, Selleck Cancer Library (AID 1347162; in the data active = plate-normalised HSF1 focus index below about 0.46); settings: human cells, at 10 µM; SSMD: measured here: HSF1 foci SSMD mean; cell count: measured here: cell number; plate-normalised HSF1 focus index: stronger effect = lower value
# [23] = viability rescue of complex I mutant cybrids, primary screen, cell-based, galactose medium, ATP luminescence (AID 1645843;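 active = z-score of at least 1.8 in each of two replicates, scored against plate mean and spread of sample wells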;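 note: positive z means more ATP and so rescue of galactose-driven cybrid death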); settings: complex I mutant cybrid cells, 72 h, stronger effect = higher value
# [24] = measured here: epithelial PC-3E GFP cell survival
# [25] = measured here: mesenchymal TEM4-18 mCherry cell survival
# [26] = stronger effect = lower value, cell number ratio, induced over uninduced
# [27] = measured here: relative caspase fold change +Dox/-Dox
# [28] = measured here: total cells with miR-34 induction, stronger effect = lower value
# [29] = measured here: total cells without miR-34 induction
smiles,measurement,setting,value
CCSC(SCC)[C@@H]1NC(=O)O[C@H]1[C@H](O)[C@H](O)CO,red/green cell ratio (normalised),[1],1 (inactive)
same,normalised cell number,[1]; [24],1.12
same,normalised cell number,[1]; [25],1.12
Cc1ccc(S[C@H]2OC(CO)C(O)[C@H](O)[C@@H]2N)cc1 (some centres undefined),red/green cell ratio (normalised),[1],0.98 (inactive)
same,normalised cell number,[1]; [24],1
same,normalised cell number,[1]; [25],0.97
CCCc1oc(=O)cc(OC)c1CO,red/green cell ratio (normalised),[1],0.86 (inactive)
same,normalised cell number,[1]; [24],1.2
same,normalised cell number,[1]; [25],1.03
CC(=O)O[C@H]1C(=O)[C@@]2(C)C([C@H](OC(=O)c3ccccc3)[C@]3(O)C[C@H](OC(=O)[C@H](O)[C@@H](NC(=O)c4ccccc4)c4ccccc4)C(C)=C1C3(C)C)[C@]1(OC(C)=O)CO[C@@H]1C[C@@H]2O (some centres undefined),inhibition,[2],28.3%
same,score,[3],1.98
same,rescue above control,[4],5.24
same,cytochrome c release ratio,[5],1.41
same,inhibition of aggregation,[6],69%
same,glutamate uptake change,[7],-2.18%
same,aggregation suppression score,[8],1.25
same,period change,[9],0.575 h (inactive)
same,parasite load remaining,[10],178% (inactive) and 65.8% (inactive)
same,viability,[10],87.4% and 98%
same,inhibition,[11],-1% (inactive)
same,fluorescence ratio (interference),[12],0.9 (inactive)
same,red/green cell ratio (normalised),[1],0.49 (inactive)
same,normalised cell number,[1]; [24],0.23
same,normalised cell number,[1]; [25],0.11
same,remaining activity,[13],121% (inactive)
same,AC50,[14],5.9 nM (active)
same,outcome,[15],inactive
same,outcome,[16],inactive
same,outcome,[17],inactive
same,outcome,[18],inactive
same,AC50,[19],7.42 nM (active)
same,outcome,[20],inactive
same,fold change,[21]; [26],1.16 (inactive) and 1.14 (inactive)
same,fold change,[21]; [27],0.394 and 2.19
same,cell count,[21]; [28],2700 and 2090
same,cell count,[21]; [29],2330 and 1830
same,SSMD,[22],5.16
same,cell count,[22],6910
same,plate-normalised HSF1 focus index,[22],1.32 (inactive)
same,z-score,[23],0.865 (inactive)
COc1ccc2c(c1)CCC1C2CC[C@@]2(C)C1CC[C@@H]2O (some centres undefined),red/green cell ratio (normalised),[1],0.78 (inactive)
same,normalised cell number,[1]; [24],1.46
same,normalised cell number,[1]; [25],1.14
O=C(O)c1ccccc1Nc1cccc(OCc2ccc3ccccc3n2)c1,period change,[9],-0.125 h (inactive)
same,inhibition,[11],0% (inactive)
same,fluorescence ratio (interference),[12],1 (inactive)
same,red/green cell ratio (normalised),[1],0.86 (inactive)
same,normalised cell number,[1]; [24],1.35
same,normalised cell number,[1]; [25],1.16
same,remaining activity,[13],112% (inactive)
same,fold change,[21]; [26],0.992 (inactive) and 0.929 (inactive)
same,fold change,[21]; [27],0.944 and 0.452
same,cell count,[21]; [28],9820 and 8230
same,cell count,[21]; [29],9900 and 8860
same,z-score,[23],2.17 (active) and -0.695 (inactive)
CC#C[C@]1(O)CCC2C3CCC4=CC(=O)CCC4=C3[C@@H](c3ccc(N(C)C)cc3)C[C@@]21C (some centres undefined),red/green cell ratio (normalised),[1],1 (inactive)
same,normalised cell number,[1]; [24],1.09
same,normalised cell number,[1]; [25],1.09
CC(CCC(=O)O)[C@H]1CCC2C3C(C[C@H](O)[C@@]21C)[C@@]1(C)CC[C@@H](O)C[C@H]1C[C@H]3O (some centres undefined),red/green cell ratio (normalised),[1],0.97 (inactive)
same,normalised cell number,[1]; [24],1.01
same,normalised cell number,[1]; [25],0.98
COc1c(N2CC[C@@H](CN)C2)c(F)cc2c(=O)c(C(=O)O)cn(CCc3ccccc3)c12,red/green cell ratio (normalised),[1],1.14 (inactive)
same,normalised cell number,[1]; [24],0.87
same,normalised cell number,[1]; [25],1
